Most compounds without a hit are left out; they make up all but 11% or so of the library.
IMPase inh = qHTS Assay for Identifying the Cell-Membrane Permeable IMPase Inhibitors; inhibition (IP1 accumulation), % at 46.1 µM; 120,000 tested, under 10 active; Inositol monophosphatase 1 (Rattus norvegicus), P97697; AID 901, 2007; CHO-M1 cells, IP1 accumulation, HTRF TR-FRET ratio; active = well fitted curve in the direction sought with a large enough effect in the signal ratio, not every such curve was filed as active; inconclusive = small, poorly fitted or top-dose-only effect, or a change in a side signal; inactive = no such curve, though single readings can be large or run the other way; the % refers to the signal ratio;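 also: cells stimulated with carbachol in lithium chloride buffer; higher means more IMPase inhibition seen as more IP1 and lower FRET ratio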
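The IP-One HTRF competitive assay in carbachol-stimulated CHO-M1 cells quantifies cellular IP1. Compounds spanned up to 46 uM final, and activity is expressed as AC50 from concentration-response fits of the ratio and donor data.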
12-hLO inh = qHTS Assay for Inhibitors of 12-hLO (12-human lipoxygenase); Potency, µM (titrated, usually from 57.1 µM), most hits filed as inhibitors; purified 12-hLO, xylenol orange hydroperoxide absorbance; AID 1452, 2008; actives 0.12% (n = 150,000); Polyunsaturated fatty acid lipoxygenase ALOX12 (Homo sapiens), P18054; active = well fitted curve in the direction sought with a large enough effect; inconclusive = small, poorly fitted or top-dose-only effect, or another doubt; inactive = no such curve, though single readings can be large; an effect the other way counts as inactive or inconclusive; also: nearly all actives have a fitted effect of over 55% in size
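Hydroperoxide output read as Fe(III)-xylenol orange absorbance, 573-to-405 nm ratio, after 30 min reaction with 40 uM arachidonic acid. Enzyme: 150 nM purified human 12hLO, 15 min compound preincubation; 25 mM Hepes pH 7.0, room temperature.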
PNC assembly inh = High Content Assay for Compounds that inhibit the Assembly of the Perinucleolar Compartment. AID 2417, 2010. activity change (PNC), negative = inhibition, % at 10 µM. actives 3.1% (n = 140,000). PC3M PTB-GFP, PNC prevalence imaging, 16 h; hits give low values;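 active = readout at or below -70, meaning at least 70% loss of cells showing the perinucleolar compartment, a nuclear body marking cancer cells; inconclusive = readout between -30 and a set limit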
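Read-out is percentage of cells bearing a perinucleolar compartment, from automated 20x imaging of fixed, Hoechst-stained PC3M PTB-GFP cells. Cells were seeded 4 h, then exposed 16 h to compound (23 nl of library stock) in duplicate plates.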
HPGD inh = qHTS Assay for Inhibitors of HPGD (15-Hydroxyprostaglandin Dehydrogenase). 15-hydroxyprostaglandin dehydrogenase [NAD(+)] (Homo sapiens), P15428. purified HPGD, NADH fluorescence kinetic, PGE2 substrate. Potency, µM, usual class: inhibitors. actives 4.3% (n = 150,000). AID 894, 2007
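NADH formation kinetics: reaction with 30 uM PGE2 and 1 mM NAD+ (final), 20 nM enzyme, Tris-HCl pH 8 with Tween 20, after 15 min compound preincubation at room temperature. Fluorescence change, last versus first of five reads.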
IMPase Li cell = qHTS Assay for Identifying the Cell-Membrane Permeable IMPase Inhibitors: Potentiation with Lithium; Potency, µM (doses to about 59.4 µM), usual class: inhibitors; actives 0.35% (n = 210,000); CHO-M1 cells, IP1 TR-FRET (IP-One), carbachol + lithium; active = well fitted curve in the direction sought with a large enough effect; inconclusive = small, poorly fitted or top-dose-only effect, or another doubt; inactive = no such curve, though single readings can be large; an effect the other way counts as inactive or inconclusive;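 also: IP1 builds up when IMPase is blocked and the TR-FRET signal falls; nearly all actives have a fitted effect of over 50% in size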
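Steps: plate 2000 CHO-M1 cells per well and culture 16–30 h; add compound and lithium; incubate 30 min, 37C; add d2-IP1 tracer and Eu cryptate anti-IP1 antibody in lysis buffer; read after 10 min at room temperature.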
ALDH1A1 block = qHTS Assay for Inhibitors of Aldehyde Dehydrogenase 1 (ALDH1A1); Aldehyde dehydrogenase 1A1 (Homo sapiens), P00352; Purified ALDH1A1, NADH fluorescence, propionaldehyde substrate; Potency, µM (top dose mostly 75.3 µM), hits mostly inhibitors; actives 7.3% (n = 220,000); AID 1030, 2008
Target sequence (P00352 whole entry, looked up): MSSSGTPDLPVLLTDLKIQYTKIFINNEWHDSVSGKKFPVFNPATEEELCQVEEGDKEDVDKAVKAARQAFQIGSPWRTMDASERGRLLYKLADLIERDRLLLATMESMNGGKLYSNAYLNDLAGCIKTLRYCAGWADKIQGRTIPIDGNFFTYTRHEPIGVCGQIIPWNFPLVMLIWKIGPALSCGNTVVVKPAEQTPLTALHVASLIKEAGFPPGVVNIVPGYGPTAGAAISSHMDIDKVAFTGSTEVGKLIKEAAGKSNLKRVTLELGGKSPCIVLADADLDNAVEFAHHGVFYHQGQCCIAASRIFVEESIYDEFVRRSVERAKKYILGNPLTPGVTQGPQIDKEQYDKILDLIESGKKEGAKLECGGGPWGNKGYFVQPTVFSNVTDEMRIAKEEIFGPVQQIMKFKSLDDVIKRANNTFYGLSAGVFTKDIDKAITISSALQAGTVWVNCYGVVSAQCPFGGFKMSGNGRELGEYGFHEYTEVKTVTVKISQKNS
A number is an active result; – = inactive; ? = inconclusive; · = not tested or not shown; [ ] = remark or other dose. Unless noted, calls follow the shape of the dose curve; as a rule, active = well fitted inhibition curve with a large enough effect (not every such curve was filed as active); inconclusive = small, poorly fitted or top-dose-only effect, or another doubt; inactive = no such curve, though single readings can be large or run the other way.

SMILES | IMPase inh | 12-hLO inh | PNC assembly inh | HPGD inh | IMPase Li cell | ALDH1A1 block
C=CCNC(=S)Nc1cccc2ccccc12 | – | – | -96.5 | – | – | –
C(=C\c1nnc2c3ccccc3ncn12)/c1ccccc1 | · | – | -96.8 | – | – | ?
Cc1cc(C)c(C#N)c(Cl)n1 | · | – | – | – | – | –
Cc1sc(NC(=O)Cc2ccc3c(c2)OCO3)nc1-c1ccc2c(c1)CCN2C(=O)c1cccc(F)c1 | – | – | -119.3 | – | – | ?
CCOC(=O)c1c(C)n(-c2ccc(C)cc2)c2c(C(C(C)=O)C(=O)O)c(Br)c(O)c(O)c12 (stereo not drawn) | – | ? | ? | 17.8µM | – | ?
Cc1cccc2nc(Cn3c(=O)n(CCCC(=O)NCc4ccco4)c(=O)c4ccccc43)cc(=O)n12 | · | – | ? | 28µM | – | 20µM
CN1CCN(C(=O)c2cc3nc(-c4ccc(Cl)cc4)cc(C(F)(F)F)n3n2)CC1 | – | – | – | ? | – | ?
COc1ccc(NC(=O)CSc2nnnn2C2CCCC2)cc1 | · | · | · | · | – | 2.5µM
COc1ccc2cc(C(C)CO)ccc2c1 (stereo not drawn) | · | – | · | – | – | –
COc1ccc(-c2nc3ccccc3c(=O)n2NC(=S)N(C)C)cc1 | – | – | – | 14µM | – | 4µM
O=C(CCN1CCc2ccccc2CC1)c1ccc2c(c1)OCCO2 | – | – | – | – | – | 0.11µM
O=C1C2C3CCC(C3)C2C(=O)N1Cc1ccco1 (stereo not drawn) | · | – | – | – | – | 11.9µM
Cc1cc(/C=C2\SC(=S)N(Cc3ccco3)C2=O)c(C)n1-c1cccnc1 | – | – | – | – | – | 0.28µM
OC(CN1CCN(Cc2ccccc2)CC1)c1ccccc1 (stereo not drawn) | · | · | · | · | – | –
Cc1[nH]c2ccccc2c1C(=O)CCl | · | · | · | · | – | 0.25µM
COc1ccc2c(c1)O[C@@H](c1cccc(C(F)(F)F)c1)[C@H](OC(=O)NCCOc1ccccc1)C2=O | · | · | · | – | – | –
CC(=O)Nc1ccc(C(=O)Nc2nc(-c3cccnc3)cs2)cc1 | · | · | · | · | – | 10µM
N#Cc1ccc(CS(=O)(=O)c2nc3ccccc3s2)cc1 | · | · | · | – | – | ?
C=CCOc1ccc(C2c3c(oc4ccc(C)cc4c3=O)C(=O)N2CCCN2CCOCC2)cc1 (stereo not drawn) | – | · | · | · | · | ·
COc1ccc(S(=O)(=O)NCc2c(-c3ccccc3)noc2C)c(OC)c1 | · | · | · | · | · | 2.51µM
S=c1[nH]nc(CCSCc2ccccc2)n1-c1ccccc1 | · | · | · | · | – | 35.5µM
CCCC(C)C(=O)Nc1ccc(S(N)(=O)=O)cc1 (stereo not drawn) | · | · | · | · | – | –
COc1ccc(Cl)cc1NC(=O)CSc1nc(-c2ccco2)cc(C(F)(F)F)n1 | – | · | · | · | · | ·
CNCC(=O)N1CCN(c2ncc(C(F)(F)F)cc2Cl)CC1 | · | · | · | · | – | –
COc1cccc(CN2CCN(C(=O)Nc3ccc([N+](=O)[O-])cc3)CC2)c1 | · | · | · | · | – | ?
SMILES | IMPase inh | 12-hLO inh | PNC assembly inh | HPGD inh | IMPase Li cell | ALDH1A1 block
Nc1ccccc1C(=O)CC(N)C(=O)O (stereo not drawn) | – | – | · | – | – | –
CCc1ccc(C2CC(=O)c3c([nH]c(C(=O)OC4CCC(C)CC4)c3C)C2)cc1 (stereo not drawn) | – | · | · | · | · | ·
Cc1cccc(-n2nnnc2SCC(=O)c2cc(C)n(Cc3ccco3)c2C)c1 | – | – | – | – | – | 18µM
COc1ccccc1CNC(=O)CCCc1ccccc1 | · | – | ? | ? | – | –
O=C(O)CC(SCC(=O)Nc1ccc(S(=O)(=O)N2CCCC2)cc1)C(=O)O (stereo not drawn) | · | · | · | · | – | 8.9µM
c1ccc(-n2c(SCC3CCCCO3)nnc2-c2cccs2)cc1 (stereo not drawn) | – | – | – | · | · | –
COc1ccc(NC(=O)N2CC[C@@]3(CCCN(C(=O)c4csnn4)C3)C2)cc1 | · | – | · | – | – | ?
Cn1nnnc1SCCNCc1cc(Cl)ccc1OCc1ccccc1 | · | – | – | – | – | 12.6µM
N#Cc1ccc(CN2CCC3(CC2)CCN(C(=O)c2cnccn2)CC3)cc1 | · | – | · | – | – | –
O=C(CC(Nc1ccccc1)c1ccc(F)cc1)c1ccccc1 (stereo not drawn) | – | – | – | – | – | –
CCn1c(SCC(=O)NCC(=O)Nc2ccc(F)cc2)nnc1-c1cccs1 | – | – | -86 | – | – | –
COc1ccc(CNc2ccnc(-c3cccc(NS(C)(=O)=O)c3)n2)c(OC)c1 | · | · | · | · | – | –
Cc1ccccc1Nc1nc(-c2sc(NC(=O)c3cccc(Cl)c3)nc2C)cs1 | – | – | ? | – | – | 17.8µM
COc1ccc(NS(=O)(=O)c2cc(C)ccc2C)cc1 | – | – | – | 14µM | – | 0.56µM
